High-throughput results as filed in PubChem BioAssay.
CYP2C9 inhib – blockers of cytochrome P450 2C9 activity – biochemical, luminescence, ADME assay, primary screen; CYP2C9 Supersomes, luciferin-H conversion; P11712; inhibition, % at 5 µM; AID 777, 2007; hit rate 20% among 96,000;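 active = blocking of liver enzyme CYP2C9 beyond about 50% at 5 µM, limit read from the data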
Target sequence (P11712 whole entry, looked up): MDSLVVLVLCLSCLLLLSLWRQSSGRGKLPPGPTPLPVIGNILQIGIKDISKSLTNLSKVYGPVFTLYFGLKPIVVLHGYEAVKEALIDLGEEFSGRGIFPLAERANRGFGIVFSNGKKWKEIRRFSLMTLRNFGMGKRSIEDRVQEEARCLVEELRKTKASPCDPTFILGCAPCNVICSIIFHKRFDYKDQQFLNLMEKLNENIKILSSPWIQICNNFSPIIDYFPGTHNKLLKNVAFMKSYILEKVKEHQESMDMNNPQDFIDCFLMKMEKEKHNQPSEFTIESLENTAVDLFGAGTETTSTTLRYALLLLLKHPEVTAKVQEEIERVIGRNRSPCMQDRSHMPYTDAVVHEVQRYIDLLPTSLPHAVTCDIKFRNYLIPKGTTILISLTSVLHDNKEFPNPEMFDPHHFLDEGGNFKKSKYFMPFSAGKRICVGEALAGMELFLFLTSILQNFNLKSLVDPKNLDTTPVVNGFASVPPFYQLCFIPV
CYP2C19 inhib – blockers of cytochrome P450 2C19 activity – biochemical, luminescence, ADME assay, primary screen; P33261; CYP2C19 Supersomes, luciferin-H EGE luminescence, 30 min; inhibition, % at 5 µM; hit rate 21% among 96,000;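 active = CYP2C19 inhibition above a set limit at 5 µM in the primary screen, cut at about 50% in these data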;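 note: plate controls were negative control wells for no effect and 2.5 mM tranylcypromine positive control for full effect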
CYP2C19 act – human CYP2C19 activators, primary screen, biochemical, luminescence; Cytochrome P450 2C19 (Homo sapiens), P33261; recombinant CYP2C19, luciferin-H EGE luminescence; stronger effect = higher value; 0 = fully inhibited enzyme, 1 = untreated enzyme; activation factor at 5 µM; 96,000 tested, under 10 active;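 active = activation factor of at least 2 at 5 µM in the primary screen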;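 note: 0 = wells with 2.5 mM tranylcypromine and 1 = vehicle-only wells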
Cav32 inh – Cav3.2 calcium influx blockers – cell-based, Fluo-4 calcium fluorescence, FDSS, MLSMR library, primary screen. AID 449739, 2010. hit rate 4% among 100,000. Cav3.2-expressing cells; stronger effect = lower value. B-score at 10 µM. Voltage-dependent T-type calcium channel subunit alpha-1H (Homo sapiens), O95180;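 active = single-dose well whose peak fluorescence ratio is a statistical outlier from its plate by either plate-standardised score or position-corrected B-score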
CYP2C9 activ – human CYP2C9 activators, primary screen, biochemical, luminescence | Cytochrome P450 2C9 (Homo sapiens), P11712 | recombinant CYP2C9, luciferin-H conversion; stronger effect = higher value; factor 1 = untreated enzyme, 0 = blocked | activation factor at 5 µM | hit rate 1.4% among 96,000;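 active = activation factor of 2 or more for CYP2C9 at a 5 µM dose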;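 note: 0 = sulfaphenazole-blocked wells and 1 = vehicle-only wells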
Active calls of the source: *; . = no result shown. Shown are actives, neighbours in structure and some others; about 27% of the full set was active somewhere.

SMILES	CYP2C9 inhib	CYP2C19 inhib	CYP2C19 act	Cav32 inh	CYP2C9 activ
COCN(C#N)c1nc(OC)nc(OC)n1	-2	-1	1	-0.76	1
CC(C)=CCSc1nnc(CCNC(=O)OC(C)(C)C)o1	36	66*	0.3	0.51	0.6
COc1ccc(Cn2nnnc2CN2CCOCC2)cc1	.	.	.	1.9	.
N#Cc1c2c(c(N3CCN(c4ccccn4)CC3)n3c1nc1ccccc13)CCC2	54*	59*	0.4	.	0.5
O=C(O)CCCC(=O)N1CCc2cc(S(=O)(=O)N3CCc4ccccc43)ccc21	8	-20	1.2	1.2	0.9
CCOC(=O)c1ccc(NC(=O)CSc2n[nH]c(-c3ccncc3)n2)cc1	96*	48	0.5	0.15	0
CCc1ccc(C(=O)COC(=O)C(Cc2ccccc2)NC(=O)c2ccc(Cl)cc2)cc1 (configuration not stated)	23	4	1	-4.8*	0.8
N#Cc1nc(COc2ccccc2Cl)oc1NCc1cccnc1	36	91*	0.1	-0.068	0.6
O=C(CCC1(C(=O)O)CCC(=O)NC1)NCc1ccccc1 (configuration not stated)	-4	3	1	0.61	1
Cc1ccc(CCNC(=O)C2CC(c3ccc(C(F)(F)F)cc3)=NO2)cc1 (configuration not stated)	.	.	.	-0.42	.
COc1cccc(C(=O)NCCC2=CCCCC2)c1	43	93*	0.1	0.067	0.6
CC1CN(c2ccc(Oc3ccccc3)cc2)c2nc3c(c(=O)[nH]c(=O)n3C)n2C1 (configuration not stated)	9	-5	1	0.21	0.9
O=[N+]([O-])c1cc(Cl)cc(C2=NCCN2)c1	4	10	0.9	0.6	1
CCn1c(=O)cc(SCC(=O)N2CCN(C(=O)c3ccco3)CC2)c2ccccc21	5	9	0.9	1	1
CC(=O)Nc1ccc(S(=O)(=O)NNC(=O)c2ccc(C)cc2)cc1	41	53*	0.5	-0.67	0.6
CC(C)OC(=O)CC(=O)CSc1nc2c(cc1C#N)CCCCC2	87*	73*	0.3	-2.2	0.1
Cc1ccc(-n2c3c(c(=O)[nH]c2=S)C(C(F)(F)F)(C(F)(F)F)NC(=O)N3)cc1	54*	-6	1.1	0.22	0.5
CCc1ccc(C(=O)COC(=O)c2cnccn2)cc1	-22	-16	1.2	0.99	1.2
COCC(=O)N1CCCc2ccccc21	1	3	1	0.37	1
Cc1ccc(S(=O)(=O)c2c(N)n(NC(=O)c3ccccc3C)c3nc4ccccc4nc23)cc1	37	33	0.7	.	0.6
COc1cc2[nH]c(=O)n(CCC(=O)N3CCN(c4cccc(C)c4C)CC3)c(=O)c2cc1OC	34	15	0.8	-1	0.7
Cc1cc(C(=O)OCC(=O)Nc2cc(C(F)(F)F)ccc2N2CCOCC2)c(C)o1	63*	32	0.7	-2.6	0.4
O=C(O)CNC(=O)c1ccc2c(c1)OCCO2	5	3	1	1.1	0.9
CC(C)CCNC(=O)C(c1ccco1)N(Cc1cccs1)C(=O)Cn1nnc2ccccc21 (configuration not stated)	59*	73*	0.3	-4.7*	0.4
CCC1CN(C)C2Cc3c([nH]c4ccccc34)C(=O)CC1C2C(=O)OC (configuration not stated)	.	.	.	-0.41	.
SMILES	CYP2C9 inhib	CYP2C19 inhib	CYP2C19 act	Cav32 inh	CYP2C9 activ
CCC(=O)Nc1ccccc1Nc1cc(C#N)c(C#N)cc1[N+](=O)[O-]	24	69*	0.3	0.27	0.8
Cc1ccc(NC(=O)N(Cc2ccco2)Cc2cc3cc(C)cc(C)c3nc2Cl)cc1	50*	19	0.8	.	0.5
C=CCn1c(Cc2csc(N)n2)nnc1SCc1ccc(C(=O)OC)cc1	73*	94*	0.1	1.5	0.3
COC(=O)C1=C(C)Nc2nnnn2C1c1ccc(Cl)cc1Cl (configuration not stated)	43	56*	0.4	-0.98	0.6
O=C(NCCc1ccc(Cl)cc1)c1cnc2n(c1=O)CCS2	13	55*	0.5	0.16	0.9
CC(=O)Cn1c(C(F)(F)F)nc2ccccc21	-14	-13	1.1	-0.27	1.1
O=C(OCn1ncc(Cl)c(Cl)c1=O)c1ccccc1Cl	-17	78*	0.2	1.5	1.2
CC(C)/C=C1\CCCCC1N(C)C(=O)NC(C)C (configuration not stated)	35	58*	0.4	-2.2	0.7
